Assay [1] relates to Wnt5a (protein binding on small-molecule microarray). The experiment in a line: Wnt5a binders on small-molecule microarray, primary screen, biophysical, 635/667 nm fluorescence (AID 1142).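 Also: fluorescence read at 667 nm with signal to noise per printed feature.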 To be noted: 635 nm fluorescence, higher = more signal.
A short description of assay [2]: cell viability in Huh7 cells, primary screen, cytotoxicity control for HCV replication inhibitor project, CellTiter-Glo luminescence, basal, 48 h (AID 1143).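 Also: Huh7 hepatoma cells carrying a hepatitis C replication reporter with no stimulus; test concentration not given here.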 Particulars: Huh7 HCV replicon, higher = more signal, called active from +8 up or from −8 down.
Assay [3] can be described thus: CREB reporter modulators without forskolin, primary screen, cell-based, PC12, CRE-LacZ reporter, unstimulated (AID 1145). To be noted: no forskolin, luminescence, 4.5 h, higher = more signal, called active from +8 up or from −8 down.
Assay [4] can be described thus: CREB reporter modulators under forskolin, primary screen, cell-based, PC12, CRE-LacZ reporter, forskolin-stimulated (AID 1146).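 Also: PC12 cells with 6xCRE LacZ reporter stimulated by forskolin 10 µM; beta-galactosidase reporter signal reflecting CREB driven transcription.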 To be noted: luminescence, 4.5 h, higher = more signal, called active from +8 up or from −8 down.
For assay [5], the target named is Streptavidin (Streptomyces avidinii) (UniProt P22629). The experiment in a line: streptavidin binders on small-molecule microarray, primary screen, artefact control for SMM compound annotation, biophysical, 635/667 nm fluorescence (AID 1147).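 Also: signal reflects streptavidin binding to arrayed compounds as a control protein.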 Particulars: streptavidin binding, higher = more signal.
Streptavidin (Streptomyces avidinii), sequence (P22629 whole entry, looked up): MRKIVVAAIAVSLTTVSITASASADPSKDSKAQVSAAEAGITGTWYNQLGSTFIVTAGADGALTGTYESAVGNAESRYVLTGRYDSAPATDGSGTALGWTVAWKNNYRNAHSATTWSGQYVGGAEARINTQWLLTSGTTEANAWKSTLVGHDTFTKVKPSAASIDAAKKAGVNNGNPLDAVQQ
The nature of assay [6]: small-molecule binders of probe aInhba, primary screen, biochemical, small-molecule microarray, 635/667 nm fluorescence (AID 1148).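 Also: score merges 667nm spot fluorescence with signal-to-noise for antibody binding to printed compounds.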 To be noted: higher = more signal.
Assay [7] addresses Torsin-1A (Homo sapiens) (UniProt O14656). The experiment in a line: torsin A binders from cell lysate, primary screen, small-molecule microarray, wild-type, 635/667 nm (AID 1149). Particulars: COS7 hTOR1A-WT lysate, 635 nm fluorescence, higher = more signal.
The target is the same in assay [8]. The experiment in a line: small-molecule binders of mutant TOR1A in lysate, primary screen, cell lysate, small-molecule microarray, COS7 lysate, 635/667 nm fluorescence (AID 1150).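 Also: score pools 667 nm emission and signal to noise measuring lysate protein binding.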 Particulars: COS7 hTOR1A mutant lysate, 635 nm fluorescence, higher = more signal.
For assay [9], the system named is Sonic hedgehog protein (Shh). The experiment in a line: small-molecule binders of Shh protein, primary screen, biochemical, small-molecule microarray, 635/667 nm fluorescence (AID 1151).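 Also: Shh protein binding to compounds spotted on small-molecule microarray slides; score combines spot fluorescence intensity with signal-to-noise across triplicate slides.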 Particulars: small-molecule microarray binding, 635 nm fluorescence; higher = more signal.
The nature of assay [10]: E. coli DRC41 culture turbidity changes, primary screen, E. coli filamentation inducer project, strain DRC41, OD650, 48 h (AID 1152).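 Also: E. coli MC1000 strain DRC41 lacking acrAB efflux pump and sulA.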 Particulars: E. coli DRC41 (acrAB sulA), higher = more signal, called active from +8 up or from −8 down.
A short description of assay [11]: small-molecule binders of probe aLefty1, primary screen, biochemical, small-molecule microarray, 635/667 nm fluorescence (AID 1153).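 Also: score merges spot fluorescence with signal-to-noise ratio from the scanned slide images.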 Particulars: higher = more signal.
Assay [12] in a line: PSAC antagonists in infected red cells, primary screen, cell-based, P. falciparum Indochina, OD700, 1 h (AID 1154). Particulars: P. falciparum Indochina infected RBC osmotic lysis, higher = more signal, called active from +8 up or from −8 down.
Assay [13] in a line: PSAC antagonists in infected red cells, primary screen, cell-based, P. falciparum Indochina, OD700, 2 h (AID 1155).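 Also: lysis reports solute entry through the parasite surface anion channel PSAC; channel blockers reduce lysis of infected cells.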 To be noted: P. falciparum Indochina infected erythrocytes, osmotic lysis OD700; higher = more signal, called active from +8 up or from −8 down.
Assay [14] in a line: osmotic lysis modulators in infected erythrocytes, primary screen, PSAC antagonist project, cell-based, P. falciparum Indochina, OD700, 3 h (AID 1156). Particulars: higher = more signal, called active from +8 up or from −8 down.
A short description of assay [15]: PSAC antagonists in infected red cells, primary screen, cell-based, P. falciparum Indochina, OD700, 18 h (AID 1157). To be noted: P. falciparum Indochina infected erythrocytes, osmotic lysis OD700, 18 h; higher = more signal, called active from +8 up or from −8 down.
Assay [16] is described as follows: modulators of S6 phosphorylation in cells, primary screen, cell-based, A549, cytoblot, luminescence, serum-stimulated (AID 1158).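 Also: serum-stimulated A549 lung adenocarcinoma cells; signal is phosphorylated S6 detected by cytoblot immunostaining with HRP secondary.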 Particulars: A549 phospho-S6 cytoblot, 5 h, higher = more signal.
Assay [17] concerns the target NADPH oxidase 2 (Homo sapiens) (UniProt P04839). The experiment in a line: NOX2-dependent H2O2 signal modulators, primary screen, NOX inhibitor project, cell-based, HEK293-NOX2, PMA-stimulated, Amplex Red fluorescence (AID 1159). Also: test concentration not given here. Particulars: 45 min, higher = more signal, called active from +8 up or from −8 down.
In assay [18] the target is NADPH oxidase 4 (Homo sapiens) (UniProt Q9NPH5). The experiment in a line: NOX4-dependent H2O2 signal modulators, primary screen, NOX inhibitor project, cell-based, HEK293-NOX4, tetracycline-induced, Amplex Red fluorescence (AID 1160). To be noted: 45 min, higher = more signal, called active from +8 up or from −8 down.
NADPH oxidase 4 (Homo sapiens), sequence (Q9NPH5 whole entry, looked up): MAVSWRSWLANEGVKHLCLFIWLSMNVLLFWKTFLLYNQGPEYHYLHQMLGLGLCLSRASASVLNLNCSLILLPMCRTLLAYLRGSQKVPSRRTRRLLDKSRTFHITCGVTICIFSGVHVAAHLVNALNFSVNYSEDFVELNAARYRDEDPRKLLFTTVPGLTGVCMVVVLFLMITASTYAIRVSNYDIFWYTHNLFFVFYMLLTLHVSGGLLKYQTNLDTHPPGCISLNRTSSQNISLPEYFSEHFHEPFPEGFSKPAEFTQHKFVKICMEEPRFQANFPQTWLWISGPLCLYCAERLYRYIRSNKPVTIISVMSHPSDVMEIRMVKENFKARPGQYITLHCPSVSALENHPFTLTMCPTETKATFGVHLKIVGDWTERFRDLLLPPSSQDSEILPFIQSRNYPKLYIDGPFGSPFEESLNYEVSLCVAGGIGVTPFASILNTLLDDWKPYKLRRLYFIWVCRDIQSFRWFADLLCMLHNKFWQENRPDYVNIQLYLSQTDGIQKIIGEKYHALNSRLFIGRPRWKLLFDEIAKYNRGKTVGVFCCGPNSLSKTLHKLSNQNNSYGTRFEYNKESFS
Assay [19] concerns the target NADPH oxidase 5 (Homo sapiens) (UniProt Q96PH1). The experiment in a line: NOX5-dependent H2O2 signal modulators, primary screen, NOX inhibitor project, cell-based, HEK293-NOX5, Amplex Red fluorescence (AID 1161). Particulars: HEK293-NOX5, ionomycin, 45 min, higher = more signal.
Assay [20] is described as follows: A549 cell viability effects, profiling panel, calcein-AM fluorescence, 48 h, basal (AID 1162). Also: test concentration not given here. To be noted: higher = more signal.

The source made the active and inactive calls.

NADPH oxidase 5 (Homo sapiens), sequence (Q96PH1 whole entry, looked up): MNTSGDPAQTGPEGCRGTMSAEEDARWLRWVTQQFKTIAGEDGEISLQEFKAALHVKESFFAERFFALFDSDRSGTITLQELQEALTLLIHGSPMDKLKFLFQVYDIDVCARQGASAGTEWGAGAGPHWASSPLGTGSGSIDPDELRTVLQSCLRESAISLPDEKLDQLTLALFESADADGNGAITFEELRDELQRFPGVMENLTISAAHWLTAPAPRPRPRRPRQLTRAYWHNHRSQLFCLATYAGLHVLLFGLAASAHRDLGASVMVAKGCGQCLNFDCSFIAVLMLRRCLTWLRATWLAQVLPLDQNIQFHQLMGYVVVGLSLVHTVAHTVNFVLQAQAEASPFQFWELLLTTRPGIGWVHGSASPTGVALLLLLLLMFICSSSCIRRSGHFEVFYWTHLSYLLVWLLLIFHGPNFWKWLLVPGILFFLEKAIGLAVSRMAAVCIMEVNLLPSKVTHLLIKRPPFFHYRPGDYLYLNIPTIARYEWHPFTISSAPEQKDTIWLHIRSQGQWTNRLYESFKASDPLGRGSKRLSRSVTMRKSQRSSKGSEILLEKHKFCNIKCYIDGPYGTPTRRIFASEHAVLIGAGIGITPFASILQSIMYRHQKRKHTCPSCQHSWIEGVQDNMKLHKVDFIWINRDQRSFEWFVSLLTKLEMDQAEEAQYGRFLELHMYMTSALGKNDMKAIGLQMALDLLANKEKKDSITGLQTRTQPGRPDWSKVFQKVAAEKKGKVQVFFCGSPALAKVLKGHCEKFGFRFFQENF
Torsin-1A (Homo sapiens), sequence (O14656 whole entry, looked up): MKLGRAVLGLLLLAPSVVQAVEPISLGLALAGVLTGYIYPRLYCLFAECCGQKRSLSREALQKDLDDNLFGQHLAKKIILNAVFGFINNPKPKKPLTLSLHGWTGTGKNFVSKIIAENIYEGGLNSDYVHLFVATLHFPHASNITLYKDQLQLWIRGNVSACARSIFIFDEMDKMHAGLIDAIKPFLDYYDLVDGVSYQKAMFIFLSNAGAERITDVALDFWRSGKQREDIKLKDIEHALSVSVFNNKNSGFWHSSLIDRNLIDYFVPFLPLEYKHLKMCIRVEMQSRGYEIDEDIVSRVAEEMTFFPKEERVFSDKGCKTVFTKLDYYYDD
NADPH oxidase 2 (Homo sapiens), sequence (P04839 whole entry, looked up): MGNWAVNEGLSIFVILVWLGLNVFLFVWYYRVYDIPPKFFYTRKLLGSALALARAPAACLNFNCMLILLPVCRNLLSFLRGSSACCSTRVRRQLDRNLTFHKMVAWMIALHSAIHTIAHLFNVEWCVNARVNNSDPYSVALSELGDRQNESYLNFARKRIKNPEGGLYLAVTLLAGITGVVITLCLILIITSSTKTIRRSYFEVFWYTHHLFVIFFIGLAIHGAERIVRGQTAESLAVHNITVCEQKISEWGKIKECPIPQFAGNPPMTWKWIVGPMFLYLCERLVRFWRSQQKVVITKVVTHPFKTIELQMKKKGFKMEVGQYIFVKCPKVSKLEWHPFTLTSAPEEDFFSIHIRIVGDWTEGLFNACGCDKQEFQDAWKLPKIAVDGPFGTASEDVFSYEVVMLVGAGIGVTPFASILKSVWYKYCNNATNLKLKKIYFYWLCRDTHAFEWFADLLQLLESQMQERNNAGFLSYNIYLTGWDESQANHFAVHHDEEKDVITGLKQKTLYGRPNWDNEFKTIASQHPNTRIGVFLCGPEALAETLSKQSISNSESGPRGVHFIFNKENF

In the case of `CC(C)C[C@@H]1NC(=O)[C@@]23C(=O)N[C@@H](Cc4ccccc4)C2[C@H](C)[C@@]2(C)O[C@H]2C3/C=C/CC/C=C/CNC(=O)[C@@H](C)NC1=O` (stereo not given in full), the composite z-score in [1] was 0.298; in assay [5] it was 0.0315; in assay [6], -0.16; with Torsin-1A (Homo sapiens) [7] it was 0.418; in the assay with Torsin-1A (Homo sapiens) [8], -0.0123; in [9], 1.78. This compound also displayed a composite z-score in assay [11] of -0.0984. The z-score in [2] was -2.4 (inactive); in assay [3] it was 2.03 (inactive); in [4], -1.16 (inactive); in assay [10], 2.61 (inactive); in assay [12] it was 1.31 (inactive); in assay [13], 0.548 (inactive). The z-score in [14] was 0.224 (inactive); in [15], 0.5 (inactive); in assay [16], 0.595; in assay [17] it was 0.649 (inactive); in [18], 0.24 (inactive); in assay [19] it was -0.181. Further, the z-score in assay [20] was 0.421.

As to `CC(C)(C)OC(=O)CC[C@@]1(C(=O)NCc2ccccc2)N=C(c2ccc(OCCCO)cc2)O[C@@H]1c1ccccc1CN=[N+]=[N-]`, the composite z-score was determined as 1.14 in [1]; 1.17 in [5]; 0.156 in [6]; 0.807 with Torsin-1A (Homo sapiens) [7]; 0.312 in the assay with Torsin-1A (Homo sapiens) [8]; 0.285 in [9]. This compound also gave a composite z-score in assay [11] of -0.14. Moreover, the z-score in assay [2] is -5.23 (inactive); in [3] it was 1.46 (inactive); in assay [4], -1.42 (inactive); in assay [10] it was 2.4 (inactive); in assay [12] it was 26.3 (active); in [13] it was 16.7 (active). The z-score was -0.187 (inactive) in assay [14]; 0.712 (inactive) in assay [15]; 2.07 in [16]; -0.046 (inactive) in [17]; -0.0643 (inactive) in assay [18]; -1.35 in [19]. For the same compound, the z-score in assay [20] was 1.09.

As for `C=CCNC(=O)[C@H]1[C@@H]2C(=O)O[C@@H](c3ccccc3)[C@@H](c3ccccc3)N2[C@@H](c2ccccc2OCCO)[C@]12C(=O)N(C(=O)OCCOC)c1ccc(C#CCCO)cc12`, the composite z-score stood at 0.641 in assay [1]; 0.876 in assay [5]; 0.561 in [6]; 1.02 with Torsin-1A (Homo sapiens) [7]; 0.546 in the assay with Torsin-1A (Homo sapiens) [8]; 0.861 in assay [9]. In [11], this compound yielded a composite z-score of 1.12. The z-score in [2] was -3.68 (inactive); in assay [3] it was 0.472 (inactive); in assay [4], 3.22 (inactive); in assay [10], 1.4 (inactive); in assay [12], 2.84 (inactive); in [13], 1.32 (inactive). The z-score is -0.383 (inactive) in assay [14]; 0.875 (inactive) in [15]; 0.0195 in assay [16]; 1.74 (inactive) in assay [17]; 1.42 (inactive) in assay [18]; 1.01 in assay [19]. In addition, the z-score in [20] was 0.822.

Take `COc1ccc([Si](C)(C)[C@H]2[C@H](CC(=O)N(CCO)Cc3ccccc3)O[C@@]3(C(=O)N(Cc4ccc(N5CCC5=O)cc4)c4ccccc43)[C@@H]2C)cc1`: the composite z-score in [1] was -0.161; in assay [5], -0.161; in assay [6] it was -0.128; with Torsin-1A (Homo sapiens) [7] it was 0.162; with Torsin-1A (Homo sapiens) [8], 0.294; in assay [9] it was 0.407. Also, the composite z-score in assay [11] was -0.188. Also, the z-score in [2] is -2.68 (inactive); in [3], 1.82 (inactive); in assay [4] it was -0.316 (inactive); in assay [10], 1.33 (inactive); in assay [12] it was 27.1 (active); in assay [13], 21.7 (active). In addition, the z-score in assay [14] was 0.241 (inactive); in assay [15], 2.17 (inactive); in assay [16], 1.39; in assay [17], 0.946 (inactive); in [18], 1.25 (inactive); in assay [19], 2.96. In [20], the z-score was -0.0126.

Turning to `C=C[C@H](OC)[C@@H](OC(=O)Nc1ccc(OC)cc1)c1ccc(OC)c(O)c1`, the composite z-score in [1] was -0.307; in [5], -1.38; in assay [6], -0.348; with Torsin-1A (Homo sapiens) [7] it was -0.86; in the assay with Torsin-1A (Homo sapiens) [8] it was -0.657; in [9], 0.149. The composite z-score in assay [11] is -0.0984. For the same compound, the z-score in assay [2] is -0.088 (inactive); in [3], 2.03 (inactive); in assay [4], -1.53 (inactive); in assay [10], 2.02 (inactive); in assay [12] it was 1.27 (inactive); in assay [13], -1.23 (inactive). Also, the z-score is -1.84 (inactive) in [14]; -1.83 (inactive) in assay [15]; -0.443 in [16]; -2.28 (inactive) in assay [17]; -1.92 (inactive) in [18]; -2 in assay [19]. Further, the z-score in assay [20] was 0.29.
